Among all 320,000 compounds or so, about 1,300 (0.41%) were called active. Another 3% or so got no clear call; they are omitted. No rule for the calls is given here. These entries were drawn from the full list. Potency and affinity values are given separately.
experiment: growth inhibition of non-replicating M. tuberculosis (AID 488890); conditions: Mycobacterium tuberculosis non-replicating, at 25 µM, stronger effect = higher value;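 also: plate controls were DMSO cells for no effect and high antibiotic wells for full effect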

| SMILES | inhibition |
| --- | --- |
| COc1ccc(N/C(=N\c2nc(C)cc(C)n2)NC(C)=O)cc1OC | -5.13% |
| COC(/C=C/Nc1ccc(C)c(C)c1)=C(C#N)C#N | -13.9% |
| COc1cccc(CNCC(O)(c2ccc(Cl)cc2)c2ccc(Cl)cc2)c1 | 31.2% |
| Cc1ccc(C(=O)N(Cc2ccccc2)C(C)(C)C)cc1C | 14% |
| CC(=O)Nc1ccc(NC(=O)CSc2nnc(-c3ccc4c(c3)OCO4)o2)cc1 | 14.8% |
| CCCC(c1nnnn1CCc1ccccc1)N1CCC(C(N)=O)CC1 (stereo not drawn) | 8.84% |
| O=C(N/N=C/c1cccnc1)c1cccc(NC(=O)c2ccccc2Cl)c1 | -2.18% |
| CCN(C(=O)c1c(-c2ccccc2)noc1C)c1ccccc1 | -7.88% |
| COc1ccc(CC(=O)Nc2cc(C)on2)cc1OC | -12.5% |
| COc1ccc(C(=O)Nc2cc(C(=O)O)cc(C(=O)O)c2)cc1Cl | 1.97% |
| Cc1sc(NC(=O)C2CC=CCC2C(=O)O)c(C(=O)OC(C)C)c1C (stereo not drawn) | 24.5% |
| C=CCn1c(=O)c(C(=O)Nc2ncccc2O)c(O)c2ccccc21 | 27.2% |
| C=CCn1c(=O)c(C(=O)Nc2ccc(C)cc2)c(O)c2ccccc21 | -32% |
| CC(C)Cn1c(=O)c(C(=O)Nc2cnccn2)c(O)c2ccccc21 | -0.18% |
| CCn1c(=O)c(C(=O)Nc2ccccc2)c(O)c2ccccc21 | 23% |
| C/C(=N\OCC(=O)OCC(=O)Nc1cc(S(C)(=O)=O)ccc1Cl)c1ccc2c(c1)OCO2 | 7.45% |
| Cc1ccccc1NC(=O)c1ccc(Cl)c(NC(=O)c2cccnc2)c1 | -8.32% |
| C[C@H](NC(=O)OC(C)(C)C)c1nnc(SCC(=O)Nc2cccc(Cl)c2)o1 | 16.3% |
| O=C(COc1ccccc1)N=C1SC2CS(=O)(=O)CC2N1c1cccc(F)c1 (stereo not drawn) | 1.19% |
| CCN(CC)C(=O)Oc1ccc2c(=O)c(-c3ccccc3)coc2c1 | 62.3% |
| CCc1c(C)c2ccc(OCC(N)=O)cc2oc1=O | 10.3% |
| CC(C)Oc1ccc2c(=O)c(-c3ccccc3)coc2c1 | 22.2% |
| COc1ccc2c(=O)c(-c3ccccc3)coc2c1 | 12.5% |

| SMILES | inhibition |
| --- | --- |
| CCOc1ccc2c(=O)c(Oc3ccccc3)c(C)oc2c1 | 57% |
| CCCOc1ccc2c(C)c(CC(=O)OC)c(=O)oc2c1 | 3.51% |
| Cc1oc2cc(OC(C)C(=O)O)ccc2c(=O)c1Oc1ccccc1 (stereo not drawn) | -10.2% |
| CC(=O)Oc1ccc2c(=O)c(-c3ccccc3)coc2c1 | 15.7% |
| CCN(CC)C(=O)CN(c1ccc(Cl)cc1)S(=O)(=O)c1ccccc1 | 3.57% |
| NS(=O)(=O)c1ccc(NC(=O)c2cccc(Cl)c2)cc1 | -6.52% |
| Cc1ccc(SCCC(=O)Nc2ccccc2C(=O)NC2CCCCC2)cc1 | -25.9% |
| Cc1cc(C)c(NC(=O)CN(C)S(=O)(=O)c2ccc3c(c2)n(C)c(=O)c(=O)n3C)c(C)c1 | -2.46% |
| C=CCN1CC(O)=C(c2ccccc2)C1=N | -5.76% |
| CN(C)C(=O)CSc1nnc(-c2cccnc2)n1-c1ccccc1 | -19.8% |
| Cc1ccc2ncnc(Nc3ccc(C)c(C)c3)c2c1 | 17.8% |
| Cc1ccc(-c2nnc(COC(=O)c3ccco3)o2)cc1 | 60.2% |
| O=C(OCc1nnc(-c2ccccc2)o1)c1ccco1 | 76.9% |
| CC(=NNC(=O)CSc1nc2ccccc2o1)c1ccco1 | 13.5% |
| NC(=O)CSc1nnc(-c2ccncc2)o1 | 1.06% |
| O=C(OCC#CCSc1nnc(-c2cccc3ccccc23)o1)c1cc2ccccc2o1 | 71.3% |
| O=C(COC(=O)c1ccco1)Nc1nnc(-c2ccccc2)o1 | 4.16% |
| O=C(CSc1nc2ccccc2o1)N1CCN(C(=O)c2ccco2)CC1 | 7.29% |
| COc1ccc(-c2nnc(SCC(=O)c3cccs3)o2)cc1 | 63.8% |
| N#Cc1ccc(-c2ccc(F)cc2)nc1Oc1ccccc1 | 2.75% |
| Cc1onc(-c2c(Cl)cccc2Cl)c1C(=O)NNc1ccccc1 | 77.8% |
| CCC(CC)c1nnc(NC(=O)CS(=O)(=O)c2ccccc2)s1 | -1.72% |
| COCCOC(=O)c1c(NC(=O)CN2CCCc3ccccc32)sc(C(N)=O)c1C | 22.6% |

| SMILES | inhibition |
| --- | --- |
| COc1ccc(N(CC(=O)NC2CCCC2)C(=O)c2ccc(N3CCCCC3)nc2)cc1 | 11% |
| CC(C)c1nnc(NC(=O)c2cc3ccccc3o2)s1 | -9.61% |
| COCc1nnc(NC(=O)c2cc3ccccc3o2)s1 | 8.81% |
| O=C(NNC(=O)c1cc2cc(Br)ccc2oc1=O)c1ccc(O)cc1O | 23.6% |
| Cc1cccnc1NC(=O)c1cc2ccccc2oc1=O | 66.8% |
| CCCc1nnc(NC(=O)c2cc3ccccc3o2)s1 | 16.7% |
| Cc1nnc(NC(=O)c2cc3ccccc3o2)s1 | 16.8% |
| c1cc2c3c(cccc3c1)NC(c1ccc3c(c1)OCO3)N2 | 12.1% |
| CC1(C)Cc2c(c(-c3ccccc3)nc(N3CCOCC3)c2C(N)=O)CO1 | 0.34% |
| CCCOc1ccc(-c2c(C(=O)N/N=C/c3ccc(OCC)cc3)nnn2-c2nonc2N)cc1 | 8.95% |
| COc1ccc(NC(=O)CSc2ccc3nnc(-c4ccccn4)n3n2)cc1OC | -12% |
| COc1ccc2[nH]c(CN3CCC(CO)(CCOc4ccccc4)CC3)c(C)c2c1 | 48.7% |
| Cc1nn(C)cc1CN1CCC(CO)(CCOc2ccccc2)CC1 | -0.6% |
| COc1ccc(OC)c(C(=O)NC2CCSc3ccccc32)c1 (stereo not drawn) | 3.7% |
| O=C(Nc1cccc(NC(=O)C2CC3CCCC(C2)C3=O)n1)C1CC2CCCC(C1)C2=O (stereo not drawn) | 28.2% |
| Cc1cc(Cl)ccc1N=c1ssnc1Cl | 19.9% |
| Cc1ccc(N=c2ssnc2Cl)cc1 | 77.3% |
| Cn1nc(C(=O)NCc2cccs2)c2ccccc2c1=O | 40.9% |
| COC(=O)c1sc2ncn(-n3c(C)ccc3C)c(=O)c2c1C | 5.25% |
| Cc1c(C(=O)O)sc2ncn(C)c(=O)c12 | -3.22% |
| Cc1cc(C)n2nc(S(=O)(=O)NC(C)(C)C)nc2n1 | -0.21% |
| COc1cccc(NS(=O)(=O)c2nc3nc(C)cc(C)n3n2)c1 | -24.1% |
| COc1ccc(OCC(=O)N(C)CC2COc3ccccc3O2)cc1 (stereo not drawn) | 27.1% |

| SMILES | inhibition |
| --- | --- |
| COCc1nnc(NC(=O)c2cccc(NC(=O)C(C)C)c2)s1 | -15.2% |
| Cc1ccc(C(=O)N/C(=C\c2cccc([N+](=O)[O-])c2)C(=O)NC(Cc2ccccc2)C(=O)O)cc1 (stereo not drawn) | 4.43% |
| CC(=O)Nc1ccc(N/C(N)=N/c2nc(C)cc(C)n2)cc1 | -1.18% |
| Cc1ccc(N/C(N)=N/c2nc(C)cc(C)n2)cc1 | 7.73% |
| CC(C)(C)c1ccc(C(=O)NNC(=O)c2ccc(Cl)cc2)cc1 | -14.5% |
| CC(C)(C)NC(=O)C(=O)NNC(=O)c1ccccc1 | 10.8% |
| O=C(CCC(=O)c1ccc(Br)cc1)Nc1cccnc1 | 40.4% |
| CCN(CC(=O)NC(C)C)C(=O)[C@@H](NC(=O)c1ccco1)C(C)C | -7.65% |
| CCCC(O)(CCC)C(=O)NNc1ccccc1 | 23.3% |
| CCCCC(O)(CCCC)C(=O)NNc1ccccc1 | 36.2% |
| Cc1ccc(-c2nnc(SCC(=O)NCC3CCCO3)n2C)cc1 (stereo not drawn) | -16.4% |
| CC(C)(C)C(=O)Nc1nnc(-c2ccncc2)o1 | 1.94% |
| O=C(Nc1nnc(-c2ccc(Cl)cc2)o1)Nc1ccccc1F | 11.3% |
| Cc1ccccc1C(=O)Nc1nnc(-c2ccncc2)o1 | 30.5% |
| NC(=O)c1oc2ccccc2c1NC(=O)c1nc2ccccc2s1 | 5.47% |
| Cc1ccnc2nc(C(=O)Nc3nnc(-c4ccc(Cl)cc4)o3)nn12 | 2.05% |
| O=C(Nc1nnc(-c2ccc(Cl)cc2)o1)NC1CCCCC1 | -11.6% |
| O=C(Nc1nnc(-c2ccc(Cl)cc2)o1)c1ccc(N2C(=O)CCC2=O)cc1 | -7.34% |
| O=C(Nc1nnc(-c2ccc(Cl)cc2)o1)Nc1ccccc1Cl | -7.45% |
| COCCN(C(=O)CSc1nc2ccccc2o1)c1c(N)n(Cc2ccccc2)c(=O)[nH]c1=O | 10.9% |
| Cc1ccc(NC(=O)CCCCCCCCCCC2COCCO2)c(C)c1 (stereo not drawn) | -9.85% |
| CN(C(=O)COC(=O)c1ccc(Br)c(S(=O)(=O)N2CCOCC2)c1)C1CCCCC1 | 11.1% |
| Cc1cc(-c2nnco2)c(C)n1-c1ccccc1 | 11.1% |

| SMILES | inhibition |
| --- | --- |
| O=C1NC2(CCCCCC2)C(=O)N1Cc1ccc([N+](=O)[O-])cc1 | -2% |
| O=C1C(=O)N(CCN2CCOCC2)C(c2ccccc2F)/C1=C(\O)c1ccc(S(=O)(=O)N2CCOCC2)cc1 (stereo not drawn) | 2.92% |
| O=C(COc1ccccc1)N/N=C/c1sc(=O)n(Cc2cccc(C(=O)O)c2)c1Cl | -0.36% |
| CC[C@H](C)C(C(=O)N1CCN(C(=O)OC(C)(C)C)CC1)n1cc(C(CC(C)C)NC(=O)OC(C)(C)C)nn1 (stereo partly drawn) | 10.5% |
| CCOC(=O)c1ccc(CNC(=O)Cn2nnc(-c3cccc(C)c3)n2)o1 | 4.91% |
| Cc1ccccc1NC(=O)COC(=O)CCSc1ccccc1 | 61.5% |
| CCOc1ccc(C(=O)n2cc(C(=O)OC)c3ccccc32)cc1 | 24.8% |
| O=C1CCc2cc(S(=O)(=O)NCc3ccc(F)cc3)cc3c2N1CCC3 | 22.8% |
| COc1ccc(CNC(=O)CSc2ncn[nH]2)cc1OC | -3.59% |
| COC(=O)c1ccc(NC(=O)CN2CCN(S(=O)(=O)c3cc(Cl)ccc3OC)CC2)cc1 | 54.1% |
| COC(=O)c1c(NC(=O)Cc2ccccc2)sc2c1CCN(C(C)C)C2 | -13.3% |
| CN1CCc2c(sc(NC(=O)c3ccco3)c2C(N)=O)C1 | 0.26% |
| COC(=O)c1sc(NC(=O)c2c(OC)cccc2OC)c(C#N)c1C | -6.6% |
| COC(=O)c1c(NC(=O)c2ccco2)sc2c1CCN(C(C)C)C2 | 2.92% |
| CN1CCc2c(sc(NC(=O)c3ccc(C(=O)c4ccccc4)cc3)c2C(N)=O)C1 | -13.4% |
| COC(=O)c1sc(NC(=O)c2ccco2)c(C#N)c1C | 16.9% |
| COc1ccc(/C(C)=N/OCC(=O)N=Nc2c(O)[nH]c3ccccc23)cc1 | -24.1% |
| CCC(C)NC(=O)/C=C/c1cccs1 (stereo not drawn) | 59.1% |
| COc1ccc(CNC(=O)N2CCN(c3ccccc3OC)CC2)cc1 | 1.13% |
| O=C(CCc1nc2ccccc2c(=O)[nH]1)Nc1nnc(SCc2ccc(F)cc2)s1 | -4.81% |
| O=C(Cc1ccccc1)c1ccccc1C(=O)N1CCCCC1 | 9.16% |

From PubChem BioAssay AID488890 (Southern Research Specialized Biocontainment Screening …, 2010)
